# Results as given in PubChem BioAssay (NCI).
# The panel holds about 83,000 compounds, 20% with a hit somewhere; the sample as a whole holds those more often.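 Percent growth is the endpoint: 0 to 100 indicates growth inhibition (40 means 60% inhibition), 0 means no net growth, and negative values indicate cell death.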 The source made the active and inactive calls. The calls were made as follows: active = growth percent below 10; inactive = the rest.
# System: MDA-MB-468 breast
# Test: NCI-60 one-dose screen, 48 h (100 = growth as untreated, 0 = no growth, -100 = all killed)
# Conditions: 10 µM unless noted
row,Compound,growth
1,COc1cc(OC)c(NC(=O)c2cc3ccccc3cc2O)cc1Cl,75.7% (inactive)
2,COc1cc(/C=N/Nc2nc(-c3ccc(F)cc3)c(C#N)c(N3CCOCC3)n2)ccc1O,87.4% (inactive)
3,O=S(=O)(NCCCNc1cc(-c2c(-c3cccc(O)c3)nc3sccn23)ccn1)c1cccc2ccccc12,38.3% (inactive)
4,C=CCNC(=S)N/C=C(/C(=O)c1ccccc1)c1ccccc1,102% (inactive)
5,CS(=O)(=O)c1ncc(-c2ccccc2)cn1,95.6% (inactive)
6,CC(=O)Nc1cc2c(cc1Cl)Cc1cc(Cl)ccc1-2,-50.2% (active)
7,CCN(CC)c1ccc(-c2cc(-c3cc(OC)c(OC)c(OC)c3)nc(N3CCOCC3)c2C#N)cc1,32.9% (inactive)
8,COc1ccc2c(c1)C(C)Cc1c(ncnc1-n1cnc3cc(C)ccc31)N2C (stereo not given),7.23% (active)
9,Nc1n[nH]c2ccc([C@@H]3Nc4ccc5[nH]ncc5c4[C@H]4[C@H]5CCC(C5)[C@H]43)cc12,28.1% (inactive)
10,O=C(CSc1nnc(-c2cc(-c3ccccc3)nc3ccccc23)n1-c1ccccc1)Nc1ccc(C(=O)/C=C/c2ccc(Cl)cc2)cc1,88.9% (inactive)
11,CS(=O)(=O)N(c1cc(-c2ccc3ncnc(Nc4ccc(F)c(Cl)c4)c3c2)cnc1Cl)S(C)(=O)=O,-19.6% (active)
12,COc1ccc(C(c2cc(OC)c(OC)c(OC)c2)N2CCCC2)cc1 (stereo not given),54.8% (inactive)
13,C=C1c2c(C)nn(-c3ccc(S(N)(=O)=O)cc3)c2N(C)C23CC1C1(C)c4c(C)nn(-c5ccc(S(N)(=O)=O)cc5)c4N(C)C(C)(CC12)C3 (stereo not given),0.632% (active)
14,COc1ccc(Cl)cc1NC(=O)c1c(NC(=O)C(F)(F)C(F)(F)F)sc2c1CCCCC2,-16.9% (active)
15,N#Cc1c2cccnc2c2nnc3cc(Cl)c(Cl)cc3n12,-56% (active)
16,C=C(C)[C@@H]1CC[C@]2(C(=O)NC(C)=O)CC[C@]3(C)[C@H](CC[C@@H]4[C@@]5(C)CCCNC(C)(C)[C@@H]5CC[C@]43C)[C@@H]12,-20.3% (active)
17,O=C(O)CN1C(=O)C=CC1=O,104% (inactive)
18,O=C1C(Cl)=C(Oc2ccccc2)C(=O)c2ccccc21,13% (inactive)
19,COc1ccc(-c2nn(-c3ccccc3)cc2/C=C/C(=O)NNC(=O)Nc2ccc(C)cc2)cc1,102% (inactive)
20,CCS(=O)(=O)OCCCl,94.9% (inactive)

row,Compound,growth
1,ClC1=C(Cl)C(Cl)=C(Cl)C1=Cc1ccc(Cl)cc1,45.3% (inactive)
2,NC(=O)c1c(NC(=O)c2cccs2)sc2c1CCC(=O)C2,65.2% (inactive)
3,COc1ccc2nc3cc(Cl)ccc3c(N3CCN(c4nccc(Nc5ccccc5)n4)CC3)c2c1,37.9% (inactive)
4,COc1ncc(-c2ccc3nccc(C#CCCCCC(=O)O)c3c2)cc1NS(=O)(=O)c1ccc(F)cc1F,-29.4% (active)
5,Cc1ccc(S(=O)(=O)N(CCC(=O)O)c2ccccc2)cc1,113% (inactive)
6,CCOC(=O)Cc1cnc(N/N=C(\C)c2cc3ccccc3o2)s1,99.8% (inactive)
7,N[C@H]1CCC[C@@H]1NCCCCN1C(=O)c2cccc3cccc(c23)C1=O,50.4% (inactive)
8,COc1ccc(Cc2cnc(NC(=O)c3sc4ccccc4c3Cl)s2)cc1,23.5% (inactive)
9,C#CC(F)(F)[C@]1(O)CC[C@H]2[C@@H]3CCC4=CC(=O)CCC4=C3[C@@H](c3ccc(C4CC4)cc3)C[C@@]21C,33.8% (inactive)
10,CCN(CC)CCOC(=O)Nc1ccccc1Cl,104% (inactive)
11,CCCCCCCCC(=O)Nc1ccc(O)cc1,100% (inactive)
12,O=C(Nc1ccc(F)cc1)Nc1ccc(Cl)c([N+](=O)[O-])c1,-3.78% (active)
13,C/C=C/C/C=C/[C@H](C)C[C@H](O)[C@@H]1C[C@@H]2O[C@H]2/C=C/[C@@H]2OC(C)(C)O[C@H]2/C=C/C[C@H](C)CC(=O)O1,59.8% (inactive)
14,COc1ccc(/C=N/NC(=O)CSc2nc(-c3cnccn3)cc(-c3cccs3)c2C#N)cc1,83.1% (inactive)
15,O=[N+]([O-])c1ccc(Oc2ccccc2Cl)c([N+](=O)[O-])c1,64.2% (inactive)
16,CCOc1ccccc1/C=N/N1CCCCCC1,108% (inactive)
17,N#CC1=C(N)Oc2c(cnn2-c2ccc([N+](=O)[O-])cc2[N+](=O)[O-])C1c1ccccc1 (stereo not given),87.7% (inactive)
18,O=C(CCCC(=O)Nc1ccc(-n2nnc3cc(Cl)c(Cl)cc32)cc1)Nc1ccc(-n2nnc3cc(Cl)c(Cl)cc32)cc1,18.9% (inactive)
19,Nc1ncnc2c1N=C(c1ccc(Br)cc1)CC(c1cccc(Nc3ccnc4cc(C(F)(F)F)ccc34)c1)N2 (stereo not given),60.7% (inactive)
20,N=S(=O)(NC(=O)c1ccc(Cl)cc1Cl)c1ccc(Br)s1 (stereo not given),92.8% (inactive)
